# The supplement of paper PMC7726561
# Over roughly 1,400 sequences, “thermal melting temperature (Tm) of peptide-HLA complex” has its median near 60; the lowest 2% begin near 45. The full list was thinned out, with the lowest values kept by preference.
# Molecular target: HLA-B*07:02
# Experiment: thermal melting temperature (Tm) of peptide-HLA complex; higher = more thermostable pHLA complex
# Conditions: C1R-B*07:02
# 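Further: lysates heated 10 min at 37–73 °C, complexes pulled down with pan-HLA I antibody, peptide signal by DIA-MS relative to 37 °C, Tm where half the complex is unfolded.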
row,Sequence,thermal melting temperature [°C]
1,SPAPRTAL,57.4
2,SPAPPLLHV,60.8
3,RPASGSPFQL,52.6
4,SPKSPTAAL,60.1
5,FPKNIFAEL,62.8
6,LPELKSTL,60.8
7,YPARYRPTAL,58.2
8,SPSFPRPSL,61.4
9,IPDVKGAVL,58.7
10,QPRLFTMDL,60.2
11,VPQESRFNL,57.1
12,KPKFILSVL,62.7
13,SPYPGLRLISL,62.1
14,YPRPLLIAF,62
15,LPRSINTDTL,58.5
16,KPYAHILSV,55.5
